Reference: PubChem BioAssay AID1159580 (chemical genetic matrix, 2015)
Among all 5,500 compounds or so, about 2,000 (36%) were called active. Roughly 18% stayed inconclusive and do not appear here. No stated cut-off is given here; in the data, active means normalized growth mostly below about 0.91 (no sharp cut-off); inconclusive means no clear call, values can overlap the other calls; inactive means mostly above about 0.92. The list shows a part of the results.

Assay: chemical genetic growth profiling, strain panel (AID 1159580);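 further: tested at 20 µM; growth read once vehicle control cultures reached saturation at 30 °C; 1 = growth at the plate median or of vehicle wells; lower values mean less growth of the strain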
Settings: S. cerevisiae deletion strains, growth OD

Measured: normalized growth

NC(CP(=O)(O)O)C(=O)O (centres undefined)
inactive: locus YAL040C, strain CLN3, active compounds read low 1.09 | locus YCL061C, strain MRC1 (second series), active compounds read low 0.998 | locus YER002W, strain NOP16, active compounds read low 1.03 | locus YNL153C, strain GIM3, active compounds read low 1.04 | locus YNL175C, strain NOP13, active compounds read low 1.01 | locus YNL197C, strain WHI3, active compounds read low 1.01 | locus YNL224C, strain SQS1, active compounds read low 1.01 | locus YOR083W, strain WHI5 (second series), active compounds read low 1.01 | locus YPL055C, strain LGE1, active compounds read low 1.02
